How the values were obtained:
Type in all cases: functional
[1] = tested on: Plasmodium falciparum; test: GSK_TCMDC: Inhibition of Plasmodium falciparum 3D7 in whole red blood cells, using parasite LDH activity as an index of growth. Test compounds present at 2uM
[2] = tested on: Plasmodium falciparum; test: GSK_TCMDC: Inhibition of Plasmodium falciparum Dd2 in whole red blood cells, using parasite LDH activity as an index of growth. Test compounds present at 2uM
[3] = tested on: HepG2; test: GSK_TCMDC: Percent inhibition of human HepG2 cell line. Test compounds present at 10uM.

| SMILES | Inhibition [1] | Inhibition [2] | Inhibition [3] |
| --- | --- | --- | --- |
| CC(C)NCC(O)Cn1c2ccc(Br)cc2c2cc(Br)ccc21 (centres undefined) | 99% | 100% | 100% |
| CNc1ccc(CNCc2cccc(-c3ccc(-c4nc5cccc(C)c5[nH]4)cc3)c2)cc1.O=C(O)C(F)(F)F | 100% | 83% | 26% |
| Cc1cccc2nc(-c3cccc(-c4ccc(CN5CCC(C(N)=O)CC5)cc4)c3)[nH]c12.O=C(O)C(F)(F)F | 89% | 9% | 0% |
| Cc1cc(-c2ccc3c(c2)CCN(CCC2CCC(NC(=O)/C=C/c4cccc(Cl)c4)CC2)CC3)on1.Cl (centres undefined) | 100% | 49% | 16% |
| Cc1c(Cl)ccc2c(C(=O)Nc3ccncc3)cc(-c3cccnc3)nc12 | 99% | 83% | 16% |
| O=C(Nc1ccc(CC(=O)N2CCc3cc(Cl)c(N4CCN(C/C=C/c5ccccc5)CC4)cc32)cc1)Nc1cccc([N+](=O)[O-])c1 | 95% | 27% | 0% |
| COC(=O)C1=C(C)NC2=C(C(=O)CC(c3ccc(OC)c(OC)c3)C2)C1c1cccc(O)c1 (centres undefined) | 99% | 69% | 2% |
| COc1cccc(OCC2CCCN(CCCCNC(=O)c3ccc(NC(=O)c4ccc(Cl)cc4)cc3)C2)c1 (centres undefined) | 100% | 49% | 33% |
| COc1ccc(C2CC(=O)C3=C(C2)NC(C)=C(C(=O)OC(C)C)C3c2c(F)cccc2Cl)cc1OC (centres undefined) | 93% | 81% | 0% |
| CCC1CN2CCc3c([nH]c4ccccc34)C2CC1CC1=NCCc2c1[nH]c1ccccc21.Cl (centres undefined) | 100% | 47% | 20% |
| COc1cccc(-c2cnc(-c3ccncc3)nc2C2CCN(Cc3ccc(NC(C)=O)cc3)CC2)c1 | 89% | 0% | 17% |
| COc1cc(NCCCCCNc2cc(Cl)nc3ccccc23)nc2ccccc12 | 100% | 54% | 17% |
| CCS[C@@H]1O[C@H](COC(=O)c2ccccc2)[C@H](OC(=O)c2ccccc2)[C@H](OC(=O)c2ccccc2)[C@H]1OC(=O)c1ccccc1 | 98% | 52% | 4% |
| Cc1ccc2c(N/N=C/c3cccc([N+](=O)[O-])c3)cc(C)nc2c1 | 100% | 97% | 33% |
| CCc1cn2c3c(cc(C(=O)N[C@@H](Cc4ccccc4)[C@H](O)CNC4CCC4)cc13)N(C)S(=O)(=O)CC2 | 98% | 98% | 0% |
| COc1cc2ncnc(Nc3ccc(OCc4ccccc4Br)c(Cl)c3)c2cc1OC.Cl | 96% | 6% | 25% |
| Cc1noc(-c2ccc3c(c2)CCN(CCC2CCC(NC(=O)/C=C/c4cccc(Cl)c4)CC2)CC3)n1.Cl (centres undefined) | 86% | 24% | 37% |
| CN(c1ccccc1C(=O)Nc1ccccc1Oc1ccccc1)S(=O)(=O)c1ccccc1 | 90% | 80% | 2% |
| COc1cccc(-c2csc(C(=O)NC3CCCCN(Cc4ccc(C(C)(C)C)cc4)C3)c2)c1.O=C(O)C(F)(F)F (centres undefined) | 97% | 66% | 9% |
| O=C(C=Cc1cccs1)Nc1ccc(-c2nc3ccccc3[nH]2)cc1 | 83% | 3% | 0% |
| CCC1CN2CCc3cc(OC)c(OC)cc3C2CC1CC1NCCc2cc(OC)c(OC)cc21.Cl (centres undefined) | 100% | 98% | 42% |
| O=C(NCC1CCN(Cc2ccc(F)cc2)C1)c1cc(-c2cccc(C(F)(F)F)c2)cs1.O=C(O)C(F)(F)F (centres undefined) | 93% | 18% | 38% |
| Cc1cc2nc(-c3ccc(C(=O)NCCCc4ccccc4)cc3)[nH]c2cc1C | 91% | 5% | 7% |
| FC(F)(F)c1ccc(N2CCCN(Cc3cccc(-c4ccccc4CNCc4ccc5c(c4)OCO5)c3)CC2)nc1.O=C(O)C(F)(F)F | 87% | 11% | 23% |

| SMILES | Inhibition [1] | Inhibition [2] | Inhibition [3] |
| --- | --- | --- | --- |
| CCS(=O)(=O)c1ccc(OC)c(Nc2nccc(-c3c(-c4cccc(NC(=O)c5c(F)cccc5F)c4)nn4ncccc34)n2)c1 | 87% | 88% | 27% |
| COc1cc(NC(=O)c2sc(-c3ccc(Cl)cc3)cc2NC(=O)c2cccnc2)ccc1OCCN1CCCC1 | 94% | 77% | 38% |
| CCCNCc1ccc(-c2ccc(CN(CCOC)C(=O)CC3CCCC3=O)cc2)nc1.O=C(O)C(F)(F)F (centres undefined) | 93% | 9% | 5% |
| CCOc1cc2ncnc(Nc3ccc(OCc4ccccc4F)c(Cl)c3)c2cc1OCC.Cl | 100% | 74% | 4% |
| Fc1ccc(-c2cc(NCCCn3ccnc3)nc(-c3cccnc3)n2)cc1 | 99% | 70% | 11% |
| O=C(/C=C/c1ccc(Cl)cc1)NCCCCCN1CCN(C(=O)C=Cc2ccc(Cl)c(Cl)c2)CC1.O=C(O)C(F)(F)F | 92% | 0% | 30% |
| Clc1ccc(-c2cc3c(NCc4ccncc4)nccc3s2)cc1 | 98% | 8% | 26% |
| COc1cc(C)nc2ccc(NC(=O)Nc3ccccc3[N+](=O)[O-])cc12 | 100% | 58% | 6% |
| CCOc1ccc2c(=NN=Cc3c4ccccc4cc4ccccc34)cc(C)[nH]c2c1 | 90% | 94% | 0% |
| O=C(NCC1CCC1)c1cnc(Nc2cccc(Cl)c2)nc1N1CCC1 | 98% | 75% | 21% |
| COc1cc(NC2=C(c3ccccc3)C(=O)c3ccccc32)ccn1 | 96% | 96% | 7% |
| CC(=O)N(C)C1CCN(Cc2cccc(-c3ccc(-c4nc5cc(F)ccc5[nH]4)cc3)c2)C1.O=C(O)C(F)(F)F (centres undefined) | 92% | 19% | 24% |
| Cc1cccc(Cn2c(C(N)=O)nn(-c3ccc([N+](=O)[O-])cc3C#N)c2=S)c1 | 100% | 48% | 1% |
| Cl.O=C(Nc1ccc(C(=O)Nc2ccc(C3=NCCN3)cc2)cc1)Nc1ccc(C2=NCCN2)cc1 | 94% | 95% | 0% |
| CCCCCCN(CCCCCC)CC(O)c1c(OC)ccc2ccccc12.Cl (centres undefined) | 100% | 100% | 18% |
| O=C(NC1CCN(c2ccnc3cc(Cl)ccc23)C1)c1ccc(C(F)(F)F)cc1.O=C(O)C(F)(F)F (centres undefined) | 100% | 57% | 37% |
| O=C(Nc1ccc2c(c1)CCC2)c1ccc(CN2CCCN(Cc3cccc(O)c3)CC2)cc1.O=C(O)C(F)(F)F | 88% | 46% | 45% |
| COc1ccc(-c2ccccc2CNc2nc(NCCc3ccc(O)cc3)nc(N3CCNCC3)n2)cc1.O=C(O)C(F)(F)F | 86% | 3% | 48% |
| CN(C)Cc1ccc(-c2ccc(NC(=O)c3ccc4c(=O)n(Cc5ccoc5)cnc4c3)cc2)cc1 | 80% | 16% | 32% |
| Nn1c(=O)oc2ccc(Cl)cc2c1=O | 97% | 96% | 4% |
| CC(C)c1ccc(NC(=O)c2cccc(CN3CCCN(Cc4cccc(O)c4)CC3)c2)cc1.O=C(O)C(F)(F)F | 97% | 33% | 25% |
| Cl.O=C(N[C@@H](Cc1ccccc1)[C@H](O)CNC1CCc2ccccc2C1)c1cc(C2CCCC2)cc(N2CCCC2=O)c1 (some centres undefined) | 99% | 76% | 23% |
| COc1ccc(CNC2CCN(C)CC2)cc1-c1ccc(S(=O)(=O)NCCc2ccccn2)cc1.O=C(O)C(F)(F)F | 93% | 17% | 13% |
| Cc1cc(NCCCCCCCCNc2cc(C)nc3ccccc23)c2ccccc2n1.Cl | 100% | 0% | 59% |
